High-throughput results from PubChem BioAssay.
JMJD2E inh: blocks human JMJD2E demethylase activity | JMJD2E catalytic domain, FDH-coupled NADH fluorescence (FDH is formaldehyde dehydrogenase) | Potency, µM (highest dose often 57.1 µM), most hits filed as inhibitors | actives 1.6% (n = 230,000) | AID 2147; active = well fitted inhibition curve with a large enough effect, not every such curve was filed as active; inconclusive = small, poorly fitted or top-dose-only effect, or another doubt; inactive = no such curve, though single readings can be large or run the other way; note: nearly all actives have a fitted effect of over 50% in size
BLM inh: Bloom syndrome helicase (human) inhibition; Potency, µM (highest dose often 56.1 µM), usual class: inhibitors; P54132; actives 0.2% (n = 350,000); recombinant BLM DNA unwinding, fluorescence dequenching; note: nearly all actives have a fitted effect of over 35% in size
L3MBTL1 inh: inhibitors of human L3MBTL1 | Q9Y468 | AlphaScreen L3MBTL1–H3K9me1 peptide binding | Potency, µM (highest dose often 57.1 µM), most hits filed as inhibitors | actives 0.66% (n = 230,000); note: nearly all actives have a fitted effect of over 60% in size
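AlphaScreen assay: L3MBTL1 (50 nM final) was preincubated 30 min at room temperature with biotinylated H3(1-15)K9me1 peptide (75 nM final), then 30 min with library compounds; streptavidin donor and nickel chelate acceptor beads (10 ug/mL final) added, 30 min dark.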
RECQ1 inh-1: inhibitors of human RECQ1 DNA helicase | P46063 | RECQ1 DNA unwinding, red fluorescence kinetic read | Potency, µM (highest dose often 57.3 µM), most hits filed as inhibitors | actives 0.54% (n = 240,000); note: nearly all actives have a fitted effect of over 30% in size
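50 nM RECQ1T1 preincubated 15 min with compound in Tris pH 8.0 buffer with MgCl2, DTT, Tween-20 and 2.5 ug/ml poly(dI-dC); started with 200 nM TAMRA/BHQ-2 forked duplex and 2 mM ATP. Unwinding read as fluorescence (525/598 nm), two reads 2 h apart.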
APEX1 inh: blocks human APE1 abasic DNA cleavage; P27695; recombinant APE1, TAMRA/BHQ-2 abasic DNA cleavage fluorescence; Potency, µM (doses to about 65.8 µM), most hits filed as inhibitors; actives 0.35% (n = 350,000); AID 2517; note: nearly all actives have a fitted effect of over 55% in size
Target sequence (P27695 whole entry, looked up): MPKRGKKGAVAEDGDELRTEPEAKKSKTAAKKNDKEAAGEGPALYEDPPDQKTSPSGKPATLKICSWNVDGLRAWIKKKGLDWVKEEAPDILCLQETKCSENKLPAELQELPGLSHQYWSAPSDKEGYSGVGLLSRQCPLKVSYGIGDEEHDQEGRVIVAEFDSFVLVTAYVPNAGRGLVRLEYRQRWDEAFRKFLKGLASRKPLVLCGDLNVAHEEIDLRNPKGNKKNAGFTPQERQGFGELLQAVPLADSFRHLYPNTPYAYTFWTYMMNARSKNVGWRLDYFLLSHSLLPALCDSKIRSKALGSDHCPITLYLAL
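Endonuclease cleavage of a quenched abasic-site DNA duplex (50 nM) by APE1 (0.75 nM) was tracked by TAMRA dequenching. Compounds were preincubated with enzyme 15 min at room temperature; data normalized to buffer-only and DMSO wells plus NSC13755 control.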
RECQ1 conf: confirmation of human RECQ1 helicase inhibitors | shares compounds with RECQ1 inh-1 | RECQ1 helicase DNA unwinding, fluorescence | Potency, µM (series often up to 229 µM), usual class: inhibitors | actives 28% (n = 610) | AID 2708; note: nearly all actives have a fitted effect of over 45% in size
ADP FP counter: displaces ADP in a fluorescence polarization counter-screen for RECQ1 hits. shares compounds with RECQ1 inh-1. ADP fluorescence polarization displacement counterscreen. Potency, µM (top dose mostly 228 µM), actives largely listed as inhibitors. actives 27% (n = 530); note: nearly all actives have a fitted effect of over 45% in size
RECQ1 inh-2: blocks human RECQ1 DNA unwinding; Potency, µM (doses to about 119 µM), hits mostly inhibitors; AID 504841; actives 15% (n = 1,100); recombinant RECQ1 DNA unwinding, red fluorescence; shares compounds with RECQ1 inh-1; note: nearly all actives have a fitted effect of over 50% in size
Of the large screens only hits and unclear results are named; the others gave an inactive call (follow-up assays come after a bar, where shown). This excerpt belongs to a sample that is enriched for hits. Unless noted, calls come from the whole dose curve; as a rule, active = well fitted curve in the direction sought with a large enough effect; inconclusive = small, poorly fitted or top-dose-only effect, or another doubt; inactive = no such curve, though single readings can be large; an effect the other way counts as inactive or inconclusive.

Cc1c(OCC(=O)C(C)(C)C)ccc2c3c(c(=O)oc12)CCCC3	none (no result: JMJD2E inh, RECQ1 inh-1)
O=C(CSc1c2c(nc3ccccc13)CCCC2)NCc1ccco1	JMJD2E inh inconclusive, RECQ1 inh-1 14µM (no result: L3MBTL1 inh) | RECQ1 conf inactive | ADP FP counter inconclusive | RECQ1 inh-2 inactive
Cc1cc(C(=O)COc2ccccc2C(N)=O)c(C)n1C	none
O=C(CN1C(=O)/C(=C/c2ccco2)SC1=S)Nc1ccc(C(=O)O)c(O)c1	APEX1 inh inconclusive (no result: JMJD2E inh, L3MBTL1 inh, RECQ1 inh-1)
CC1=C(C(=O)N2CCOCC2)C(c2cc(C)cs2)NC(=O)N1 (centres undefined)	JMJD2E inh inconclusive, RECQ1 inh-1 inconclusive, APEX1 inh inconclusive | RECQ1 inh-2 79µM
CCOc1ccc2nc(NC(=O)CS(=O)(=O)c3ccc(C)cc3)sc2c1	none (no result: L3MBTL1 inh)
O=C(O)CCCC(=O)N1CCc2cc(S(=O)(=O)N3CCc4ccccc43)ccc21	none (no result: L3MBTL1 inh) | RECQ1 conf inactive | ADP FP counter inactive
O=C(NC(Cc1c[nH]c2ccccc12)C(=O)O)/C(=C/c1ccc(F)cc1)NC(=O)c1ccccc1 (centres undefined)	none (no result: L3MBTL1 inh) | RECQ1 conf inactive | ADP FP counter inactive
Cc1c(NC(=O)C(C)OC(=O)CC2Sc3ccccc3NC2=O)c(=O)n(-c2ccccc2)n1C (centres undefined)	none | RECQ1 conf inactive | ADP FP counter inactive
CCCCN(C(=O)c1ccc([N+](=O)[O-])o1)c1c(N)n(CCCC)c(=O)[nH]c1=O	none (no result: JMJD2E inh, BLM inh, RECQ1 inh-1)
COC(=O)[C@H]1[C@H]2CC3c4[nH]c5ccccc5c4CCN3C[C@@H]2CC[C@@H]1O (some centres undefined)	none (no result: L3MBTL1 inh)
CCOC(=O)C1=C(C)N(c2ccccc2)C(=O)/C1=C\c1ccco1	L3MBTL1 inh inconclusive
Cc1c(C(=O)N2CCOCC2)cc(C(C)(C)C)n1-c1ccccc1	none
CC(C)c1ccc(N2C(=O)CC(Sc3nc4ccccc4o3)C2=O)cc1 (centres undefined)	none
Cc1ccc(C(=O)OCC(=O)NCc2ccccc2)cc1S(=O)(=O)N1CCCCC1	none (no result: JMJD2E inh, BLM inh, RECQ1 inh-1)
O=C(O)CCCC(=O)N1CCc2cc(S(=O)(=O)NCc3ccccc3)ccc21	none | RECQ1 conf inactive | ADP FP counter inactive
COC1=C(Nc2ccc(O)cc2)C(=O)c2ccccc2C1=O	JMJD2E inh 10µM, L3MBTL1 inh inconclusive, RECQ1 inh-1 inconclusive, APEX1 inh inconclusive | RECQ1 inh-2 inactive
Cc1c(CCOC(=O)c2ccc(N3CCOCC3)c([N+](=O)[O-])c2)sc[n+]1CC#N	RECQ1 inh-1 inconclusive (no result: L3MBTL1 inh) | RECQ1 inh-2 inconclusive
CC1=CC(=Nc2c(C)n(C)n(-c3ccccc3)c2=O)C=C(C)C1=O	none
O=C(NCCCCC(NC(=O)c1ccc([N+](=O)[O-])cc1)C(=O)O)c1ccc([N+](=O)[O-])cc1 (centres undefined)	none (no result: L3MBTL1 inh) | RECQ1 conf inactive | ADP FP counter inactive
CCCCc1nc2ccccc2c(=O)n1NC(=O)c1c(O)c2c(n(CC(C)C)c1=O)CCCC2	none | RECQ1 conf inconclusive | ADP FP counter inactive
Cc1oc(C)c2c(=O)ccc3c(c12)OC(N)=C(C#N)C3c1ccccc1 (centres undefined)	JMJD2E inh inconclusive, RECQ1 inh-1 inconclusive | RECQ1 inh-2 inactive
Cc1cccc(NC(=S)NC(=O)/C=C/c2ccccc2)n1	JMJD2E inh inconclusive
CC(C)Cc1ccc(CN2CCCC(NC(=O)c3nn(C)c(=O)c4ccccc34)C2)cc1 (centres undefined)	none (no result: JMJD2E inh, L3MBTL1 inh, RECQ1 inh-1)
COc1ccc(-c2ccc(CCC(=O)O)n2NC(=O)c2cccs2)cc1	none
CC1(C)Cc2ccccc2-c2nnc(C(F)(F)F)n21	none
COc1ccc(CNCC(O)(c2ccc(Cl)cc2)c2ccc(Cl)cc2)cc1OC	RECQ1 inh-1 14µM | RECQ1 conf inconclusive | ADP FP counter 22µM
Cc1oc(C)c2c(=O)ccc3c(c12)OC(N)=C(C#N)C3c1ccccc1Cl (centres undefined)	JMJD2E inh 18µM, BLM inh inconclusive, L3MBTL1 inh inconclusive, RECQ1 inh-1 inconclusive | RECQ1 inh-2 inactive
